Measured values from PubChem BioAssay (EPA / NIEHS).
Results filed as inconclusive are left out. Active and inactive are the calls of the source. Rule for the calls: active = hit-call score of the fitted dose curve at least 0.9, where 1 is the maximum; inconclusive = response in the unintended direction; inactive = score below 0.9.

Assays:
[1] = TOX21_p53_BLA_p2_viability: Viability Assessment in the Tox21 HCT-116 p53 Agonism Beta-lactamase Assay, Phase 2 (AID 2283591);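 note: compound exposure lasted 16 h at 37 °C; actives lower the ATP signal meaning cytotoxicity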
How it was run: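 HCT-116 p53-bla cells (4000/well) rested 5 h at 37C, then received compounds in DMSO (217-fold dilution) for 16 h at 37C, 5% CO2. After the CCF4 read, CellTiter-Glo was added; ATP luminescence was read after 30 min at room temperature.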

[2] = molecular target: Cellular tumor antigen p53 (Homo sapiens) (UniProt P04637); assay: TOX21_p53_BLA_p2_ratio: Tox21 HCT-116 p53 Agonism Beta-lactamase Assay, Ratio, Phase 2 (AID 2283592)
How it was run: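 In this cell-based reporter format, HCT116 cells were dosed with chemicals delivered from DMSO by 217-fold dilution and incubated 16 h at 37C. Emission at 460 and 530 nm after 2 h CCF4-AM loading provided the ratio, fitted upward versus DMSO.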

[3] = TOX21_p53_BLA_p3_viability: Viability Assessment in the Tox21 HCT-116 p53 Agonism Beta-lactamase Assay, Phase 3 (AID 2283593);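 note: cells exposed to compound for 16 h before reading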
How it was run: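 HCT-116 cells (4000/well) rested 5 h at 37C, then got DMSO compounds by pin tool (217-fold dilution) for 16 h at 37C, 5% CO2. After the bla read, CellTiter-Glo was added and luminescence read at 30 min, room temperature.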

[4] = molecular target: Cellular tumor antigen p53 (Homo sapiens) (UniProt P04637); assay: TOX21_p53_BLA_p3_ratio: Tox21 HCT-116 p53 Agonism Beta-lactamase Assay, Ratio, Phase 3 (AID 2283596)
How it was run: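 HCT116 p53-bla cells (4000/well) given compound in DMSO (217-fold dilution) after 5 h, incubated 16 h at 37C. CCF4-AM substrate 2 h at room temperature; 460/530 nm emission ratio, gain fitted against DMSO.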

[5] = TOX21_p53_BLA_p4_viability: Viability Assessment in the Tox21 HCT-116 p53 Agonism Beta-lactamase Assay, Phase 4 (AID 2283597);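 note: hits lower the luminescence signal meaning cytotoxicity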
How it was run: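 We seeded HCT116 p53 reporter cells at 4000/well and waited 5 h. We then added compounds in DMSO at a 217-fold dilution and incubated for 16 h. Viability was read as CellTiter-Glo luminescence after 30 min at RT.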

[6] = molecular target: Cellular tumor antigen p53 (Homo sapiens) (UniProt P04637); assay: TOX21_p53_BLA_p5_ratio: Tox21 HCT-116 p53 Agonism Beta-lactamase Assay, Ratio, Phase 5 (AID 2283599)
How it was run: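 HCT-116 cells carrying a p53-inducible beta-lactamase reporter were seeded at 4000 cells/well and dosed after 5 h with compound in DMSO (217-fold dilution). After 16 h at 37C, CCF4-AM substrate was added for 2 h, and the 460/530 nm emission ratio was scored as gain-of-signal versus DMSO.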

[7] = TOX21_p53_BLA_p5_viability: Viability Assessment in the Tox21 HCT-116 p53 Agonism Beta-lactamase Assay, Phase 5 (AID 2283600)
How it was run: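 Compounds, pinned from DMSO at 217-fold dilution, were left on the cells for 16 h. The viability endpoint was ATP content measured by CellTiter-Glo luminescence, where falling signal reflects cytotoxicity.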

[8] = molecular target: Cellular tumor antigen p53 (Homo sapiens) (UniProt P04637); assay: TOX21_p53_BLA_p4_ratio: Tox21 HCT-116 p53 Agonism Beta-lactamase Assay, Ratio, Phase 4 (AID 2283601)
How it was run: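 HCT116 cells carrying an inducible beta-lactamase reporter were plated at 4000 cells/well, rested 5 h, then exposed to compounds in DMSO (217-fold dilution) for 16 h at 37C. CCF4-AM substrate was loaded 2 h at room temperature; 460/530 nm emission ratio scored gain-of-signal versus DMSO.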

Measured: AC50

Cellular tumor antigen p53 (Homo sapiens), sequence (P04637 whole entry, looked up): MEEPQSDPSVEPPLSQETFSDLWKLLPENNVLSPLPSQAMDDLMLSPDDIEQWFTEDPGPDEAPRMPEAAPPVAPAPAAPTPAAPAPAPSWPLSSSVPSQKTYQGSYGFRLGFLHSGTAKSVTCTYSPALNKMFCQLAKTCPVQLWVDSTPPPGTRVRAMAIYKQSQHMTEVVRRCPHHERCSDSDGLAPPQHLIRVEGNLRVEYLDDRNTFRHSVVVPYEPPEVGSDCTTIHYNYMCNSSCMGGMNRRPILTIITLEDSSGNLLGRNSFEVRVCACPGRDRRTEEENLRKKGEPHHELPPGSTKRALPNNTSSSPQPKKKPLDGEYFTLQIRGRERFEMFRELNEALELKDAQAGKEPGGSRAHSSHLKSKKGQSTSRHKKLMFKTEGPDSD

NCCOCCN
inactive: all assays above

CCOC(=O)C=CC(=O)O
inactive: all assays above

CC[C@H](C)COC(=O)/C=C/c1ccc(N=Cc2ccc(OC)cc2)cc1
active: [1] 43.5 µM | [2] 87.2 µM | [5] 46 µM | [8] 84.4 µM
inactive: [3] | [4] | [6] | [7]

CC(C)(C)C(=O)O
inactive: all assays above

Cc1ccc(S(=O)(=O)NC(=O)NC2CCCCCCC2)cc1
inactive: all assays above

NC(=O)NS(=O)(=O)c1ccc(N)cc1
inactive: all assays above

C=CC(=O)Nc1cc2c(Nc3ccc(F)c(Cl)c3)ncnc2cc1OCCCN1CCOCC1
active: [3] 38.7 µM | [4] 25.4 µM | [8] 7.82 µM
inactive: all other assays above

Nc1ccc(C(=O)Oc2ccccc2)c(O)c1
inactive: all assays above

NC(=O)C(c1ccccc1)(c1ccccc1)[C@@H]1CCN(CCc2ccc3c(c2)CCO3)C1
inactive: all assays above

c1cc(OCC2CO2)cc(OCC2CO2)c1 (centres undefined)
active: [2] 14.3 µM | [3] 70.3 µM | [4] 20.4 µM | [6] 14.3 µM | [8] 63.2 µM
inactive: [1] | [5] | [7]

O=C(O)C[C@H](NC(=O)OCc1ccccc1)C(=O)O
inactive: all assays above

CC1=C(/C=C/C(C)=C/C=C/C(C)=C/C=C/C=C(C)/C=C/C=C(C)/C=C/C2=C(C)C[C@@H](O)CC2(C)C)C(C)(C)C[C@H](O)C1
active: [1] 40.1 µM | [2] 38.8 µM | [4] 33.8 µM | [5] 36.6 µM | [6] 38.8 µM | [7] 43.2 µM | [8] 36.4 µM
inactive: [3]

O=C(O)c1cc(Cl)cc(Cl)c1
inactive: all assays above

CO[C@@H]1[C@@H](O[C@@H]2O[C@H](C)[C@@H](O[C@H]3C[C@@](C)(O)[C@@H](OC(=O)CC(C)C)[C@H](C)O3)[C@H](N(C)C)[C@H]2O)[C@@H](CC=O)C[C@@H](C)C(=O)/C=C/C2OC2C[C@@H](C)OC(=O)C[C@H]1OC(C)=O (some centres undefined)
inactive: all assays above

CCCCCCCC[N+](CCCCCCCC)(CCCCCCCC)CCCCCCCC
active: [1] 18.9 µM | [2] 54.8 µM | [3] 29.3 µM | [4] 56.2 µM | [5] 36.2 µM | [6] 64.1 µM | [7] 34 µM | [8] 64.5 µM

CCCCCCCCCOC(=O)c1ccc(O)cc1
active: [1] 53.3 µM | [2] 80.5 µM | [5] 23 µM | [8] 39.3 µM
inactive: [3] | [4] | [6] | [7]

CC(C)=CCOc1ccc(/C=C/C(=O)c2ccc(OCC=C(C)C)cc2OCC(=O)O)cc1
inactive: [7]
active: [1] 8 µM | [2] 6.92 µM | [3] 14.9 µM | [4] 13.8 µM | [5] 7.92 µM | [6] 9.9 µM | [8] 7.21 µM

CC(C)(C)NCC(O)CSc1nc(-c2ccc(C(N)=O)s2)cs1 (centres undefined)
inactive: all assays above

Cc1cc(O)c(C(C)C)cc1Cl
inactive: all assays above

CC(C)COCC(CN(Cc1ccccc1)c1ccccc1)N1CCCC1 (centres undefined)
inactive: all assays above

Cc1c(C)n(Cc2ccccc2)c2ccc(C(=O)OCCN(C)C)cc12
active: [5] 18.3 µM
inactive: all other assays above

CCCC(C)c1ccccc1O (centres undefined)
inactive: all assays above

NC(=O)c1ccccc1C(N)=O
active: [2] 72.7 µM | [6] 73.1 µM
inactive: all other assays above
